Hits are enriched below; roughly 8.9% of the tested compounds scored in any of these assays.
MCF10A rerep – induces DNA re-replication in MCF 10a normal breast cells; MCF 10A DNA re-replication, Hoechst nuclear intensity, 48 h; Potency, µM (titrated, usually from 46.1 µM), inactives show top-dose activity, positive = re-replication, actives largely listed as activators; actives 2.9% (n = 350,000); AID 624296; also: potency is read from the fitted curve at half-maximal effect; % of control where 0% means no effect; nearly all actives have a fitted effect of over 50% in size
KB-V1 MDR tox – kills drug-selected multidrug resistant KB-V1 cells | Potency, µM (titrated, usually from 46.1 µM), usual class: cytotoxic | KB-V1 MDR cells viability, CellTiter-Glo, 72 h | actives 3.4% (n = 400,000); also: potency is read from the fitted curve at half-maximal effect; % is scaled to controls: 0 for no effect and ±100 for the full control effect; nearly all actives have a fitted effect of over 60% in size
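Cytotoxicity via CellTiter-Glo luminescence after 72 h compound exposure at 37 degrees C. Cells: drug-selected KB-V1 line, DMEM phenol-red free plus 10% FBS. Compounds tested at multiple concentrations; normalized data fitted to concentration-effect curves.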
SW480 rerep – inducers of DNA re-replication in SW480 colon cancer cells | Potency, µM (highest dose often 46.1 µM), for the others: at the top dose re-replication activation, actives largely listed as activators | AID 624297 | actives 1.8% (n = 340,000) | SW480 DNA re-replication, Hoechst DNA content imaging, 48 h; also: potency is read from the fitted curve at half-maximal effect; % of control where 0% means no effect; nearly all actives have a fitted effect of over 55% in size
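Image-based read-out: total Hoechst fluorescence of nuclei (405 nm excitation, 500-530 nm emission), with hits raising the fraction of high-intensity nuclei. SW480 colon cells incubated 48 hr with compounds at 37 C.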
D3 antag – D3 dopamine receptor (human) antagonism | max response, negative = inhibition, % | actives 2.5% (n = 360,000) | AID 652054 | D3R cells, DiscoveRx beta-arrestin luminescence, antagonist mode; stronger effect = lower value; in the data active = max response below about -50%; inconclusive = no clear call, values can overlap the other calls; also: % is scaled to controls: 0 for no effect and ±100 for the full control effect
Target sequence (P35462 whole entry, looked up): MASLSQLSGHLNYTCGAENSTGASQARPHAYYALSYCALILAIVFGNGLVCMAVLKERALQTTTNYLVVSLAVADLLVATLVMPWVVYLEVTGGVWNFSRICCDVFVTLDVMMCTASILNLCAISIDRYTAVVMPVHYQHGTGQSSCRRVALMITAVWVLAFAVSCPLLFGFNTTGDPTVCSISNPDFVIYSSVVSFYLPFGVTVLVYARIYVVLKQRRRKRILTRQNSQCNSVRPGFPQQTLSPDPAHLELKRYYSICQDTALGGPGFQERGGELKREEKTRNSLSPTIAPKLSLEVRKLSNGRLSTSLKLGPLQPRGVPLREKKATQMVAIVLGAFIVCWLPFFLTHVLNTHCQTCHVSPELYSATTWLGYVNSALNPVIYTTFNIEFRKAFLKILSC
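Cells plated overnight at 1500 cells/well, then exposed to library compounds with dopamine controls for 90 minutes at 37 degrees C. DiscoveRx reagent added for 30–60 minutes at room temperature; luminescence read, quantitative HTS format.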
KB-3-1 tox – kills parental KB-3-1 adenocarcinoma cells | KB-3-1 viability, CellTiter-Glo ATP luminescence, 72 h | actives 1.4% (n = 400,000) | Potency, µM (top dose mostly 46.1 µM), most hits filed as cytotoxic | AID 1347075; also: potency is read from the fitted curve at half-maximal effect; % is scaled to controls: 0 for no effect and ±100 for the full control effect; nearly all actives have a fitted effect of over 60% in size
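Using CellTiter-Glo luminescence, growth of non-resistant KB-3-1 adenocarcinoma cells is assessed 72 h after pin-tool compound addition at 37 °C. Normalized responses across the concentration series yield fitted curves.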
DRD3 agonist – agonists of human D3 dopamine receptor; P35462; D3R DiscoveRx beta-arrestin cells, luminescence, 90 min; max activation, %; actives 0.58% (n = 410,000); in the data active = max activation above about 30%; also: 0% is about no effect
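Agonist mode: compounds and dopamine controls were applied to plated cells for 90 min at 37 degrees C after an overnight attachment at 1500 cells/well. Luminescent read-out followed 30 - 60 minutes at room temperature with DiscoveRx detection reagent.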
Active calls of the source: *; i = inactive; u = inconclusive; x = no result shown. Unless noted, calls follow the shape of the dose curve; as a rule, active = well fitted curve in the direction sought with a large enough effect; inconclusive = small, poorly fitted or top-dose-only effect, or another doubt; inactive = no such curve, though single readings can be large; an effect the other way counts as inactive or inconclusive.

SMILES	MCF10A rerep	KB-V1 MDR tox	SW480 rerep	D3 antag	KB-3-1 tox	DRD3 agonist
O=C(NCc1ccc(Br)cc1)OC1CC2CC1[C@H]1CCCCN1C2=O (stereo partly drawn)	x	i	x	2	i	-3
Cc1ccc(NC(=O)C2=C(c3ccccc3)S(=O)(=O)CCS2(=O)=O)cc1	u	u	2.1µM*	-71*	u	-22
C=CCNC(=O)/C(C#N)=C/c1c(N2CC(C)OC(C)C2)nc2ccccn2c1=O (stereo not drawn)	u	i	16µM*	9	i	4
CCCCc1c(C)nc2ccc(Br)cc2c1SC(N)N	-2%	i	-1%	-4	i	-1
Cc1cc(-c2ccccc2)n2nc(-c3cccc(Br)c3)cc2n1	x	i	x	x	i	0
COc1ccc(-c2nnc(SCC(=O)Oc3cccc(C)c3C)o2)cc1	x	i	x	x	i	0
COc1cc(/C=N/N=C(/C(=O)c2ccccc2)c2ccccc2)cc(OC)c1O	u	9.2µM*	3%	12	i	8
COC(=O)c1ccc(CN2CCc3ccc(NC(=O)c4ccncc4)cc3C2)cc1	u	13µM*	-4%	u	u	-6
CS(=O)(=O)N1CCc2cc(S(=O)(=O)N3CCN(Cc4ccc5c(c4)OCO5)CC3)ccc21	17%	21µM*	5%	14	i	12
CSc1ccc(CCNC(=O)c2c(C)nn(-c3ccc(F)cc3)c2-n2cccc2)cc1	x	5.8µM*	x	x	3.3µM*	8
C=CCN1CC(=O)N2C(c3ccccc3)c3[nH]c4ccccc4c3C[C@H]2C1=O (stereo partly drawn)	4%	i	u	7	6.5µM*	4
COc1cccc(OC)c1C(=O)NC1C(=O)N2C1SC(C)(C)C2C(=O)O (stereo not drawn)	-3%	x	-6%	x	x	x
CCOC(=O)c1c(-c2ccc(C)cc2)csc1NC(=O)c1ccc(C(C)(C)C)cc1	x	u	x	x	i	-4
CCc1ccc(C(C)NC(=S)NCc2ccc(F)cc2)cc1 (stereo not drawn)	26µM*	i	u	-8	u	-1
CCOC(=O)C1=C(Cn2cnc3ccccc32)NC(=O)NC1c1ccc(Cl)cc1 (stereo not drawn)	-2%	i	-10%	28	i	32*
O=C(Cn1cnc2c(nnn2Cc2ccc(F)cc2)c1=O)Nc1cccc(F)c1	-11%	i	-3%	3	i	-8
CCOCCCn1c(=N)c(C(N)=S)cc2c(=O)n3cccc(C)c3nc21	u	16µM*	u	-3	u	-9
COc1ccc(CCNC(=O)c2cc(=O)[nH]c3ccc(S(=O)(=O)N4CCCCC4C)cc23)cc1OC (stereo not drawn)	x	x	x	x	x	-14
COc1cccc(CCNC(=O)c2ccc(Cn3c(SCc4ccccc4)nc4cccnc43)cc2)c1	x	i	x	x	i	-1
COc1cc(NC(=O)c2cccs2)c(C(=O)OCC(=O)NC(=O)NCc2ccccc2)cc1OC	15µM*	i	23%	7	i	7
COc1ccc(C2C=C(c3ccc(Br)cc3)Nc3nnnn32)c(OC)c1 (stereo not drawn)	x	x	x	x	x	-19
Cc1nc2ccccn2c1C(=O)NCc1ccc2c(c1)OCO2	2%	16µM*	7%	-13	i	-3
CCOC(=O)C1CCCN(C(=O)CN2C(=O)/C(=C/c3ccc(OC)cc3)Oc3ccccc32)C1 (stereo not drawn)	u	16µM*	5%	25	i	-6
COc1cc(C(=O)NC2CCCc3ccccc32)cc(OC)c1C (stereo not drawn)	1%	i	0%	11	i	-4
CC(C)Oc1cccc(C(=O)C2CCCN(C(=O)c3cc(C(F)(F)F)[nH]n3)C2)c1 (stereo not drawn)	7%	21µM*	-9%	5	u	-15
SMILES	MCF10A rerep	KB-V1 MDR tox	SW480 rerep	D3 antag	KB-3-1 tox	DRD3 agonist
O=S(=O)(c1ccc(N2CCOCC2)c(Cl)c1)N1CCOCC1	u	i	4%	4	i	-8
COc1ccc(CN2CCN(C(=O)c3ccc(S(=O)(=O)N4CCCCCC4)cc3)CC2)cc1F	11%	u	0%	-3	23µM*	6
CC(C)(C)n1ncc2c(=O)n(CC(=O)NCc3ccc(F)cc3)cnc21	u	9.2µM*	u	4	9.2µM*	2
CCn1c(SCc2nc3ccccc3[nH]2)nnc1-c1cccs1	-5%	8.2µM*	-9%	-18	i	-11
Cc1cccc(C)c1N=C1NN=C(c2ccccc2F)CS1	6%	18µM*	x	1	u	-3
Cc1ccccc1C(=O)OCCN(C)Cc1ccccc1	-1%	i	-23%	-70*	i	-14
Cc1ccc(S(=O)(=O)c2nc(-c3ccccc3Cl)oc2N(C)C)cc1	12%	10µM*	u	12	18µM*	3
Cc1cc(C)c(C(=O)c2ccc(C(=O)NC(C)(C)C)cc2)c(C)c1	-13%	i	-4%	28	i	-5
Cc1cccc(C)c1NC(=O)CCS(=O)(=O)c1ccc2c(c1)CC(C)N2C(=O)C1CC1 (stereo not drawn)	x	x	x	x	x	4
O=C(c1ccco1)N1CCN(c2nc(C3CC3)nc3sc4c(c23)CCCC4)CC1	-5%	21µM*	-2%	-11	i	0
COc1cc(NC(=O)c2cccs2)c(C(=O)OCC(=O)NC(=O)NC(C)(C)C)cc1OC	1%	i	-8%	76	i	3
O=C(Nc1nc2cc3c(cc2s1)OCO3)C1=COCCO1	u	i	16µM*	19	6.5µM*	0
CCOCCCn1c(SCC(=O)OCC)nc2c(sc3ccccc32)c1=O	x	u	x	x	i	-20
CC(=O)c1ccc(NC(=O)Cn2ncc3c(C)n(Cc4ccc(F)cc4)c(C)c3c2=O)cc1	x	i	x	x	i	5
Cc1cc(C)c2c(CCl)cc(=O)oc2c1	5.2µM*	u	3.7µM*	6	u	-13
CCOc1ccccc1NC(=O)c1ccc(F)c(S(=O)(=O)NCc2ccc3c(c2)OCO3)c1	x	x	x	x	x	8
Cc1c(C)n(CCCN(C)C)c2ncnc(Nc3ccccc3)c12	u	i	-21%	7	i	3
Cc1ccc(S(=O)(=O)N2CCC(C(=O)Nc3ccc(S(=O)(=O)N4CCOCC4)cc3)CC2)cc1	6%	16µM*	3%	-4	23µM*	10
CCS(=O)(=O)NCCc1csc2nc(-c3ccc(OC)cc3)nn12	x	x	x	x	x	3
CCc1ccc(CCC(=O)Nc2sc3c(c2C#N)CCCC3)o1	4.6µM*	u	3.3µM*	u	u	-22
COc1ccc(-c2cn3c(n2)sc2cc(C(=O)Nc4ccc(C)c(C)c4)ccc23)cc1	x	x	x	x	x	2
Cc1ccc(O)c(C(=O)CC(=O)c2cccc(F)c2)c1	u	u	9%	-18	u	-7
